Measurements published in PubChem BioAssay (Tox21).
Values joined by “and” are separate entries in the source; they are usually repeats but may differ in a detail not shown here. Equal entries are not always repeated. Records with an inconclusive call do not appear. A call without a number means that no potency is given here. Some structures have more than one record in an assay (separate samples or runs), and their calls can disagree. Active and inactive are the calls of the source. The call rests on the fitted dose curve; in most records, active means well fitted activation curve with a large enough effect in the repeat runs; inconclusive means weak or mixed curves; inactive means no such curve, though single readings can be large or run the other way. Starred links: 1 amine or outer side, 2 acyl side, 3 side chain; linkers in the order of their positions; H or OH if unused. Positions of bridges follow the written chain, without caps; N, C: chain ends. Non-standard residues stand in square brackets, D forms with d. Residues, ends and D or L forms follow the SMILES beside them. Chains are numbered I, II in the order given. Actinocin(9to1) = Cc1c2oc3c(C)ccc(C(=O)[*:1])c3nc-2c(C(=O)[*:2])c(N)c1=O; NMeV = CN[C@H](C(=O)O)C(C)C; Sar = CNCC(=O)O

What follows are compounds tested against Aryl hydrocarbon receptor (Homo sapiens) (UniProt P35869) (assay: qHTS assay to identify small molecule that activate the aryl hydrocarbon receptor (AhR) signaling pathway (AID 743085; further: nearly all actives have a fitted effect of over 15% in size;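 on activation: HG2L7.5c1 human HepG2 liver cells with stably integrated DRE-driven firefly reporter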)). Details: HepG2 AhR-luc (HG2L7.5c1), luciferase, 24 h; series mostly up to 70.3 µM; activation: at the top concentration.
Sequence of Aryl hydrocarbon receptor (Homo sapiens) (P35869 whole entry, looked up): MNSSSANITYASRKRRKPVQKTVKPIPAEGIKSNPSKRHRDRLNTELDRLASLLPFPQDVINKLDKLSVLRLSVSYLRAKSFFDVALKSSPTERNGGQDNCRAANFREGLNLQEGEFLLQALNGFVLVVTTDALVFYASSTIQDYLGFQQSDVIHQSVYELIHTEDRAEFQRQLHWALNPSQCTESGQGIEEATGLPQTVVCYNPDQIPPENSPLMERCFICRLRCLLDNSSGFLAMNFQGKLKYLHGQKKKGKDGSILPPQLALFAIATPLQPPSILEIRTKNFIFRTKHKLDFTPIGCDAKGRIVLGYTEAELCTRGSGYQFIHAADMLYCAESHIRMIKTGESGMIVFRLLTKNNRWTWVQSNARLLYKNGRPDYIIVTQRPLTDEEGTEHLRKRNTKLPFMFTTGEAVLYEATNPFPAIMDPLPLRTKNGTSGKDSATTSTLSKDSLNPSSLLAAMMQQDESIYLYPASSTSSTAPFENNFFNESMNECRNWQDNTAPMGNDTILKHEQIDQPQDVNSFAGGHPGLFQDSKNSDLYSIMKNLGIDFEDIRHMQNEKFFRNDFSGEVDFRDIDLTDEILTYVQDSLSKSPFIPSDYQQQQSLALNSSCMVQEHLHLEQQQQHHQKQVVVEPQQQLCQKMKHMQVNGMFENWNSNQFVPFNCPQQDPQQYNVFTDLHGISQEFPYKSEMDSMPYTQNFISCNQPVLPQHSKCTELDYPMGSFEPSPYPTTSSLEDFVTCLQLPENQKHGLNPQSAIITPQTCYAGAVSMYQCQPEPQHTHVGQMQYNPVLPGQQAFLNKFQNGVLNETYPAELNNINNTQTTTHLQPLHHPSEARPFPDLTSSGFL
Source text: U.S. Tox21 Program National Center for Advancing Translational Sciences [NCATS] NIH Chemical Genomics Center [NCGC] U.S. Environmental Protection Agency [EPA] National Institutes of Environmental Health Sciences [NIEHS] National Toxicology Program [NTP] U.S. Food and Drug Administration [FDA] Tox21 Assay overview: The Aryl hydrocarbon Receptor (AhR), a member of the family of basic helix-loop-helix transcription factors, is crucial to adaptive responses to environmental changes. AhR mediates cellular responses to environmental pollutants such as aromatic hydrocarbons through induction of phase I and II enzymes but also interacts with other nuclear receptor signaling pathways. A cell based HepG2-AhR-luc assay (HG2L7.5c1 cell line, developed by Dr. Michael S. Denison, University of California at Davis, was used to assess the activation of AhR. HepG2 (human hepatocellular carcinoma) cells were stably transfected with an Ah receptor-responsive firefly luciferase reporter gene plasmid containing 20 dioxin responsive elements and luciferase reporter gene. Increased luciferase activity can be used to identify the compounds that induce AhR activation.
Tox21 Assay Protocol Summary: 4000 cells in 5 uL/well were dispensed into white wall/solid bottom 1536-well plates using a Multidrop Combi (Thermo Fisher Scientific Inc., Waltham, MA) dispenser. After the assay plates were incubated at 37C for 5 h, 23 nL of compound or DMSO vehicle was transferred to the assay plates by a pintool station (Kalypsys, San Diego, CA). The plates were incubated at 37C for 24 hr. After 1 ul/well of CellTiter-Fluor reagent (Promega, Madison, WI) was added into the assay plates using a Flying Reagent Dispenser (FRD) (Aurora Discovery, CA), the assay plates were incubated at 37C for 30 min. The fluorescence intensity in the plates was measured using a ViewLux plate reader (PerkinElmer, Shelton, CT), followed by the addition of 4 uL of ONE-Glo Luciferase Assay reagent (Promega) using an FRD (Aurora Discovery). After the assay plates were incubated at room temperature for 30 min, luminescence intensity was measured using a ViewLux plate reader (Perkin Elmer).
Potency means the concentration at half of the fitted maximal effect.

Question: Which Potency does the source give for CCCCCCCCCCCCCC[P+](CCCC)(CCCC)CCCC here?
Answer: inactive

Question: Cc1cc(C2(c3cc(C)c(O)cc3C)OS(=O)(=O)c3ccccc32)c(C)cc1O was tested. Which Potency did it give?
Answer: 30.6 µM (active) and inactive

Question: With CCc1ccc(C(c2ccc(CC)cc2)C(Cl)Cl)cc1 as the compound, how does the Potency read?
Answer: inactive

Question: For Cc1c2oc3c(C)ccc(C(=O)N[C@@H]4C(=O)N[C@H](C(C)C)C(=O)N5CCC[C@H]5C(=O)N(C)CC(=O)N(C)[C@@H](C(C)C)C(=O)O[C@@H]4C)c3nc-2c(C(=O)N[C@@H]2C(=O)N[C@H](C(C)C)C(=O)N3CCC[C@H]3C(=O)N(C)CC(=O)N(C)[C@@H](C(C)C)C(=O)O[C@@H]2C)c(N)c1=O (I: T[dV]P[Sar][NMeV] / II: T[dV]P[Sar][NMeV]; ester I:1-I:C, II:1-II:C; linker I:N-II:N via Actinocin(9to1)), which “activation” value is on record?
Answer: 0.456% (inactive)

Question: For Cc1ccc(-c2cc(C(F)(F)F)nn2-c2ccc(S(N)(=O)=O)cc2)cc1, which Potency is on record?
Answer: inactive

Question: Which Potency does the source give for O=c1n(CC2CO2)c(=O)n(CC2CO2)c(=O)n1CC1CO1 (stereo not given) here?
Answer: inactive

Question: For CC(C)CCOCc1ccccc1, which “activation” value is on record?
Answer: -0.184% (inactive)

Question: Cc1cccc(O)c1C was tested. Which Potency did it give?
Answer: inactive

Question: Which “activation” value does the source give for CO[Si](OC)(OC)c1ccccc1 here?
Answer: -1.05% (inactive)

Question: CC(C)(C)c1ccc(O)c(C(C)(C)C)c1 was tested. Which Potency did it give?
Answer: inactive

Question: CCC(C)(C)C(=O)O[C@H]1C[C@@H](C)C=C2C=C[C@H](C)[C@H](CC[C@@H]3C[C@@H](O)CC(=O)O3)[C@H]21 was tested. Which Potency did it give?
Answer: inactive

Question: With Oc1c(Cl)cc(Cl)c(Cl)c1Cc1c(O)c(Cl)cc(Cl)c1Cl as the compound, how does the Potency read?
Answer: inactive

Question: Which Potency does the source give for CCC(=O)/C=C/C1C(C)=CCCC1(C)C (stereo not given) here?
Answer: inactive

Question: Which Potency does the source give for Oc1ccc(Cl)cc1Cc1cc(Cl)ccc1O here?
Answer: inactive

Question: CCn1cc(C(=O)O)c(=O)c2cc(F)c(N3CCNC(C)C3)c(F)c21 (stereo not given) was tested. Which Potency did it give?
Answer: inactive

Question: How did the Potency turn out when C=CS(=O)(=O)O was run?
Answer: inactive

Question: CC(=O)N[C@@H](CS)C(=O)O was tested. Which Potency did it give?
Answer: inactive

Question: Which Potency does the source give for O=C(OCc1ccccc1)c1ccc(O)cc1 here?
Answer: inactive

Question: Which Potency does the source give for CC[C@H]1CN2CCc3cc(OC)c(OC)cc3[C@@H]2C[C@@H]1C[C@H]1NCCc2cc(OC)c(OC)cc21 here?
Answer: inactive

Question: How did the Potency turn out when CCCCCCC(O)CCCCCCCCCCC(=O)O (stereo not given) was run?
Answer: inactive

Question: O=C(O)CP(=O)(O)O was tested. Which “activation” value did it give?
Answer: -0.951% (inactive)

Question: For CCOc1ccc2c(c1)C(C)=CC(C)(C)N2, which “activation” value is on record?
Answer: 8.72% (inactive)

Question: CCCCN(CCO)CCCC was tested. Which “activation” value did it give?
Answer: 0.933% [at 95 µM] (inactive)

Question: COc1ccc(Cc2cnc(N)nc2N)cc1OC was tested. Which “activation” value did it give?
Answer: 5.71% (inactive)

Question: Which Potency does the source give for OCCN1CCNCC1 here?
Answer: inactive

Question: With CC(C)CCCCCCc1ccc(O)cc1 as the compound, how does the Potency read?
Answer: inactive

Question: CCCCC/C=C/CC1CC(=O)OC1=O (stereo not given) was tested. Which “activation” value did it give?
Answer: 5.18% (inactive)

Question: With CCCCCCCCCCCC[N+](C)(C)C as the compound, how does the Potency read?
Answer: inactive

Question: With CCN(CC)C(=S)SSC(=S)N(CC)CC as the compound, how does the Potency read?
Answer: inactive

Question: How did the Potency turn out when c1ccc2n[nH]nc2c1 was run?
Answer: inactive

Question: With CCCN[C@H]1CCc2nc(N)sc2C1 as the compound, how does the Potency read?
Answer: inactive

Question: Which Potency does the source give for COC(=O)c1cccc(C(=O)OC)c1 here?
Answer: inactive

Question: Which Potency does the source give for C=C(C)C(=O)O here?
Answer: inactive

Question: Oc1c(Cl)cc(Cl)cc1Sc1cc(Cl)cc(Cl)c1O was tested. Which Potency did it give?
Answer: inactive

Question: With O=C(Oc1ccccc1)c1ccccc1O as the compound, how does the Potency read?
Answer: inactive

Question: Which Potency does the source give for Nc1ccc2cc3ccccc3cc2c1 here?
Answer: 62.2 µM (active) and 8.63 µM (active)

Question: For CCCC(=O)c1ccccc1, which “activation” value is on record?
Answer: -0.921% (inactive)

Question: With NNCCc1ccccc1 as the compound, how does the Potency read?
Answer: 10.1 µM (active) and 30.7 µM (active)

Question: How did the Potency turn out when O=C(O[C@@H]1Cc2c(O)cc(O)cc2O[C@@H]1c1cc(O)c(O)c(O)c1)c1cc(O)c(O)c(O)c1 was run?
Answer: inactive

Question: For [Cl][In]([Cl])[Cl], which Potency is on record?
Answer: inactive
